The list is not random: actives were taken first. Their share in the collection is about 3%.
Vif imaging – HIV Vif inhibition; HEK293T cells, Vif self-association by quenched fluorescence, imaging, 24 h; AID 602346; inhibition, % at 7.49 µM; actives 0.35% (n = 340,000); in the data active = inhibition above about 50%, passing the limit was not always enough; inconclusive = no clear call, values can overlap the other calls; inactive = below about 31%
Wnt act – Wnt/beta-catenin pathway activation; activation, % at 9.35 µM; Wnt/beta-catenin reporter cell assay, activator, plate reader; actives 1.2% (n = 300,000); AID 743398; in the data active = activation above about 30%, passing the limit was not always enough; inconclusive = no clear call, values can overlap the other calls;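 also: 0% = neutral control wells and 100% = positive control wells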
MITF act – activators of MITF-driven TRPM1 promoter activity in SK-MEL-5 cells. SK-MEL-5 TRPM1-promoter luciferase, 24 h; % of positive control, neutral wells = 0. activation, % at 12.5 µM. actives 0.75% (n = 300,000). AID 588334;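 active = mean activation of at least 80% with every replicate also reaching 80%; inconclusive = mean reaches 80% but some replicate falls short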;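 also: 0% = neutral control wells and 100% = parthenolide positive control wells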
PfHsp90 set2 – reduces growth (ATP signal) of yeast expressing P. falciparum Hsp90 | actives 0.32% (n = 310,000) | S. cerevisiae expressing PfHsp90, BacTiter-Glo ATP, 48 h; yeast lacking PDR1 and PDR3 efflux regulators | inhibition, % at 9.4 µM | AID 504621;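 active = every replicate shows inhibition above about 80%, whatever the replicate mean, limit read from the data; inconclusive = mean inhibition reaches the set limit but some replicate falls short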;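 also: 0% = DMSO neutral controls and 100% = 20 µM radicicol positive controls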
esBAF inh – SWI/SNF esBAF complex inhibition | mouse ES cells, Bmi1-luciferase knock-in reporter, 24 h; 100% = twice the neutral-well signal | reporter increase, % at 12.5 µM | actives 2% (n = 350,000); in the data active = activation above about 40%; inconclusive = no clear call, values can overlap the other calls;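 also: 0% = median of the plate's neutral control wells and 100% = double that signal; a rise in the Bmi1 reporter signal indicates esBAF inhibition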
Glyco luc inh – N-linked glycosylation inhibition; D54 ERlucT glycosylation luciferase reporter, 24 h; percent of 100 nM tunicamycin response; reporter increase, % at 12.5 µM; actives 0.23% (n = 360,000);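 active = mean luciferase reporter signal, scaled so untreated is 0 and the glycosylation-blocking control 100, at or above a set limit in every replicate; inconclusive = mean reaches the limit but not every replicate does; inactive = mean below the limit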;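 also: luciferase carries N-glycosylation sites so blocking glycosylation raises the light; 0% = median of neutral control wells and 100% = median of 100 nM tunicamycin wells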
* hit, by the source's call; ! = not confirmed by another sample.

Screening Cn1c(O)c(/C=C2\C=Nc3ccccc32)sc1=Nc1ccc(C(=O)O)cc1 returned Vif imaging -12.3, Wnt act -5.4, MITF act -28.3, PfHsp90 set2 -27.7, esBAF inh -3.3 and Glyco luc inh 2.1.
`O=C(Nc1ccc2c(c1)OCO2)Nc1ccc(F)cc1F` gave Vif imaging -6.2, Wnt act 20.1, MITF act inconclusive, PfHsp90 set2 8.8, esBAF inh 30.0 and Glyco luc inh -6.2.
For COc1cc(OC)cc(C(=O)OCC(=O)NCc2ccco2)c1 the results were Vif imaging 5.4, Wnt act 47.3*, MITF act -3.8, PfHsp90 set2 7.3, esBAF inh -4.3 and Glyco luc inh 1.2.
For N#Cc1nc(-c2ccc(Cl)cc2)oc1NCc1ccco1 the results were Vif imaging -3.9, Wnt act 38.4*, MITF act 70.1, PfHsp90 set2 13.6, esBAF inh 52.4* and Glyco luc inh 2.9.
For O=c1c2ccccc2oc2cc(NCCCN3CCOCC3)ccc12 the results were Vif imaging 0.5, Wnt act 43.7*, MITF act 106.1*, esBAF inh 43.1* and Glyco luc inh -4.9.
`C[C@@H]1CN([C@H](C)CO)C(=O)c2c(c3ccccc3n2C)-c2ccccc2CO[C@@H]1CN(C)C(=O)Nc1ccc2c(c1)OCO2` gave Vif imaging 1.7, Wnt act -1.8, esBAF inh 3.0 and Glyco luc inh -0.3.
CO[C@H]1CN(C)C(=O)c2ccc(NC(=O)c3ccc4c(c3)OCO4)cc2OC[C@H](C)NC[C@H]1C was read as esBAF inh -0.3.
`OCCCNCc1ccc(-c2ccccc2)cc1` gave Vif imaging -2.2, Wnt act 27.0, MITF act -2.1, PfHsp90 set2 10.9, esBAF inh -9.7 and Glyco luc inh 1.8.
`O=C(CC(Nc1ccc(Cl)cc1)C(=O)O)c1ccccc1` (stereo not drawn) gave Vif imaging 3.3, Wnt act 46.8*, MITF act 73.1, PfHsp90 set2 -18.9 and Glyco luc inh -14.3.
COC(=O)c1ccc(C(=O)OC)c(NS(C)(=O)=O)c1 was read as Vif imaging 72.3*, MITF act 9.9, esBAF inh -5.5 and Glyco luc inh 0.9.
COc1ccc(-n2c(Cc3cccn3C)nnc2SCC(=O)Nc2cccc(OC)c2)cc1 was read as Vif imaging 10.6, Wnt act 2.4, MITF act -12.7, PfHsp90 set2 4.5, esBAF inh -5.1 and Glyco luc inh -0.1.
For CC1(C)CC(C)(c2ccc(O)cc2O)N(c2cccc(Cl)c2)C(=S)N1 (stereo not drawn) the results were Vif imaging 2.2, MITF act -7.8, PfHsp90 set2 13.9, esBAF inh -12.4 and Glyco luc inh 1.2.
Screening CC(C)COC(=S)Nc1ccccc1 returned MITF act 50.0, PfHsp90 set2 -0.5, esBAF inh 59.5* and Glyco luc inh -0.6.
`CC1=C(C(=O)N(C)C)CC(CC(=O)NCC2CCCCC2)C(=O)N1Cc1ccc(C(C)(C)C)cc1` (stereo not drawn) gave Vif imaging -1.9, Wnt act -1.2, esBAF inh -6.6 and Glyco luc inh 10.1.
For COc1cccc2c1C(=O)c1c(O)c3c(c(O)c1C2=O)CC(O)(C(C)=O)CC3OC1CC(N(C)C)C(O)C(C)O1 (stereo not drawn) the results were Vif imaging 24.5, Wnt act -24.8, PfHsp90 set2 98.0* and Glyco luc inh -11.9.
`CCSc1ncnc2c1oc1ccccc12` gave Vif imaging -5.6, Wnt act -0.4, MITF act 38.4, PfHsp90 set2 -23.3, esBAF inh 15.8 and Glyco luc inh -0.6.
For Cc1ccccc1OCc1nc(-c2ccc(NC(=O)c3cccs3)cc2)no1 the results were Vif imaging -8.2, Wnt act 29.5, MITF act 56.8, PfHsp90 set2 -52.9 and Glyco luc inh -2.8.
For O=C(Nc1ccccc1)N(CCN1CCOCC1)Cc1ccccc1F the results were Vif imaging -1.4, MITF act 15.7, PfHsp90 set2 -25.7, esBAF inh 17.4 and Glyco luc inh 16.4.
Screening Cc1nnc2ccc(-c3cccc(NS(=O)(=O)c4ccccc4Cl)c3)nn12 returned Vif imaging 80.5*, Wnt act -5.7, MITF act 13.7, PfHsp90 set2 -4.9, esBAF inh 2.9 and Glyco luc inh 15.0.
CO[C@H]1CN(C)C(=O)c2cc(NC(=O)Nc3ccc4c(c3)OCO4)ccc2OC[C@@H](C)NC[C@H]1C was read as esBAF inh 50.7*.
`O=C(Nc1cccc(F)c1)OC(CN1CCCCC1)C(F)(F)F` (stereo not drawn) gave Vif imaging 4.8, Wnt act -1.9, PfHsp90 set2 6.7, esBAF inh -2.7 and Glyco luc inh -1.8.
`Cc1ccc(C(=O)NCC(=O)OCC(=O)c2ccc3c(c2)OCCO3)cc1C` gave Vif imaging 32.3, Wnt act 0.5, MITF act 7.8, PfHsp90 set2 14.6 and Glyco luc inh 2.6.
CC1CC(C)C(=NNC(N)=O)C(C(O)CC2CCC(=O)NC2=O)C1 (stereo not drawn) was read as Vif imaging -10.2, Wnt act -10.2, MITF act -17.4, PfHsp90 set2 114.1*, esBAF inh -3.9 and Glyco luc inh -13.1.
`OC(c1ccc(F)cc1)c1nc(/C=C/c2ccccc2)cs1` (stereo not drawn) gave Vif imaging -1.3, Wnt act inconclusive, esBAF inh 50.0* and Glyco luc inh 0.4.
Screening COc1ccc(OCc2cc(C(=O)N3CCCCCC3)no2)c(Cl)c1 returned Wnt act 17.4, MITF act inconclusive, PfHsp90 set2 -9.3 and Glyco luc inh 5.2.
Screening CCN1C(=Nc2ccc(Cl)cc2)SC/C1=C\C(=O)OC returned Vif imaging -10.5, Wnt act 13.0, MITF act inconclusive, PfHsp90 set2 2.5, esBAF inh 60.6* and Glyco luc inh 2.0.
`Cc1onc(-c2c(Cl)cccc2Cl)c1C(=O)N[C@@H]1C(=O)N2[C@@H]1SC(C)(C)[C@@H]2C(=O)O` gave Vif imaging -0.1, Wnt act -5.9, MITF act -15.8, PfHsp90 set2 -5.3, esBAF inh 2.3 and Glyco luc inh 31.0*!.
Screening COc1ccc(-n2ncc3c(NCc4cccs4)ncnc32)cc1 returned Vif imaging -5.4, Wnt act 27.4, MITF act inconclusive, PfHsp90 set2 -9.2, esBAF inh 107.5* and Glyco luc inh -3.7.
For O=C(Nc1cccc(Cl)c1Cl)c1csc([C@H]2C[C@H](O)[C@@H](CO)O2)n1 the results were Wnt act 42.1*, esBAF inh 77.2* and Glyco luc inh -0.7.
CC(C)NC(=O)Nc1ccc2c(c1)C(=O)N(C)[C@H]1CC[C@@H](CC(=O)NCC(F)(F)F)O[C@H]1CO2 was read as esBAF inh -4.2.

Screens from PubChem BioAssay.
